Bioassay records (PubChem)
An excerpt weighted towards active compounds, which were near 5.2% of everything screened.
Tau fibril FP = inhibitors of human tau fibril formation. AID 1468. Potency, µM (top dose mostly 57.7 µM), usual class: inhibitors. 280,000 compounds, 0.39% hits. K18 P301L tau heparin fibrillization, Alexa594 FP, 6 h; further: nearly all actives have a fitted effect of over 55% in size
Target sequence (P10636 561-689 P618L limits assumed): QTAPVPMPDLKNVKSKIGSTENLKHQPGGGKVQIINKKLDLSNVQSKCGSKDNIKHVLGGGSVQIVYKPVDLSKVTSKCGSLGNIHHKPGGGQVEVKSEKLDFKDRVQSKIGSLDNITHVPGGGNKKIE
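Quantitative HTS format: compounds meet 15 uM recombinant K18 P301L tau and Alexa 594-tau tracer in 100 mM sodium acetate pH 7; 20 uM heparin triggers fibrillization at 37 C over 6 hr; FP gives the signal.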
Tau ThT inhib = blocks human tau fibril formation measured by thioflavin T; P10636; recombinant tau K18 P301L, heparin-induced fibrillization, ThT fluorescence; Potency, µM (top dose mostly 57.4 µM), hits mostly inhibitors; AID 1460; 270,000 compounds, 2.1% hits; further: nearly all actives have a fitted effect of over 55% in size
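Using a mix of unlabeled (15 uM) and Alexa 594-labeled (0.24 uM) tau K18 P301L, heparin-triggered fibrillization over 6 hr at 37 C was scored by ThT fluorescence.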
Sfp PPTase inh = blocks B. subtilis Sfp PPTase activity; Q9F4F7; Potency, µM, actives largely listed as inhibitors; AID 1490; 310,000 compounds, 3.5% hits; Biochemical Sfp PPTase activity, qHTS;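 further: the enzyme is Sfp with the accession as filed and its product quenches rhodamine fluorescence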
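Step 1, compound plus 15 nM Sfp-PPTase, 15 min, room temperature. Step 2, add rhodamine-CoA (5 uM) and BHQ-2-YbbR (12.5 uM). Step 3, read 525/598 nm fluorescence at 0 and 30 min.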
FBPA coupling cs = inhibits coupling enzyme system, counter-screen for aldolase hits; coupling enzyme system counterscreen, AmpLite Red fluorescence; activity change, negative = inhibition, % at 58.2 µM, hits read low; 290,000 compounds, 0.67% hits; in the data active means activity change below about -30%
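Counterscreen lacking aldolase: glyceraldehyde-3-phosphate coupling-enzyme reagent preincubated 10 min at RT with compound (at 57.5 uM final), then substrate/coupling system with AmpLite Red added; fluorescence read at 525/598 nm after 20 min RT.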
Tau fluor counter = counter-screen for tau fibril formation inhibitors; tau K18 P301L (four-repeat tau fragment) Alexa594 fluorescence, heparin fibrillization; Potency, µM (highest dose often 57.7 µM); 280,000 compounds, 0.93% hits; AID 1463; further: nearly all actives have a fitted effect of over 55% in size
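Human K18 P301L tau (15 uM unlabeled plus 0.24 uM Alexa 594-labeled, final) in 100 mM sodium acetate pH 7 was mixed with compound and 20 uM heparin and incubated 6 hr at 37 C.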
Hits are given with their value; ! = not active in a repeat; [ ] = another dose, or the depositor's remark. Unless noted, the call rests on the fitted dose curve; in most records, active means well fitted curve in the direction sought with a large enough effect; inconclusive means small, poorly fitted or top-dose-only effect, or another doubt; inactive means no such curve, though single readings can be large; an effect the other way counts as inactive or inconclusive.

What do the screens show for `Cc1c(N=Nc2c(O)n(-c3ccc(Br)cc3)c(=O)[nH]c2=O)c(=O)n(-c2ccccc2)n1C`?
Tau fibril FP: inactive; Tau ThT inhib: inconclusive; Sfp PPTase inh: inactive; FBPA coupling cs: inactive; Tau fluor counter: inactive

What do the screens show for `CCc1ccc(N2C(=O)NC(=O)C(Cc3ccc(OC)cc3OC)C2=O)cc1` (stereo not given)?
Tau fibril FP: inconclusive; Tau ThT inhib: inconclusive; Sfp PPTase inh: 50µM; FBPA coupling cs: inactive; Tau fluor counter: inactive

What do the screens show for `CN(N=O)c1cc(O)ccc1O`?
Tau fibril FP: inconclusive; Tau ThT inhib: 11µM; Tau fluor counter: inconclusive

What do the screens show for `CCn1c(O)c(C(c2ccccn2)c2c(O)n(CC)c(=S)[nH]c2=O)c(=O)[nH]c1=S`?
Tau fibril FP: inconclusive; Tau ThT inhib: inconclusive; Sfp PPTase inh: 50µM; FBPA coupling cs: inactive; Tau fluor counter: inactive

Results for CCc1ccc(N2C(=O)NC(=O)/C(=C\c3cc(C)n(-c4cc(C(=O)O)cc(C(=O)O)c4)c3C)C2=O)cc1 ?
Sfp PPTase inh: inactive; FBPA coupling cs: inactive

How did Cc1ccc(-c2cn3c(=S)[nH]nc3s2)cc1 do in these assays?
Tau fibril FP: inactive; Tau ThT inhib: inactive; Sfp PPTase inh: 35µM; FBPA coupling cs: inactive; Tau fluor counter: inactive

Results for CN(C)C1C(=O)C(C(N)=O)=C(O)[C@@]2(O)C(=O)C3=C(O)c4c(O)cccc4[C@@](C)(O)C3CC12 (stereo not given in full) ?
Tau fibril FP: inactive; Tau ThT inhib: inconclusive; Sfp PPTase inh: inactive; FBPA coupling cs: inactive; Tau fluor counter: inactive

How did COc1ccc(/C=C2\C(=O)NC(=S)N(C)C2=O)cc1C do in these assays?
Tau fibril FP: inactive; Tau ThT inhib: inconclusive; Sfp PPTase inh: 18µM; FBPA coupling cs: inactive; Tau fluor counter: inactive

How did CCOC(=O)CC(NC(=O)C(Cc1ccc(N(CCCl)CCCl)cc1)NC(C)=O)C(=O)OCC (stereo not given) do in these assays?
Tau fibril FP: inactive[2.34 µM]; Tau ThT inhib: inactive; Sfp PPTase inh: 79µM; FBPA coupling cs: inactive; Tau fluor counter: inactive

How did [Cl][In]([Cl])[Cl] do in these assays?
Sfp PPTase inh: 45µM

What do the screens show for `CCOC(=O)c1ccc(-n2c(N)c(C(=O)NCC3CCCO3)sc2=S)cc1` (stereo not given)?
Tau fibril FP: inactive; Tau ThT inhib: inactive; Sfp PPTase inh: 32µM; FBPA coupling cs: inactive; Tau fluor counter: inactive

How did C[N+]1([O-])CCC[C@@H]1c1cccnc1 (stereo not given in full) do in these assays?
Tau fibril FP: inactive; Tau ThT inhib: inactive; Sfp PPTase inh: inactive; Tau fluor counter: inactive

What do the screens show for `Cc1ccc(N2C(=O)NC(=O)/C(=C\c3ccoc3)C2=O)cc1`?
Tau fibril FP: inactive; Tau ThT inhib: inconclusive; Sfp PPTase inh: inconclusive; FBPA coupling cs: inactive; Tau fluor counter: inactive

How did CCC(C=C[C@@H]1OC(=O)C=C[C@H]1C)=C[C@H](C)CC=CC(C)=C[C@@H](C)C(=O)[C@@H](C)[C@H](O)[C@@H](C)CC(C)=CC(=O)O do in these assays?
Tau fibril FP: inactive[2.34 µM]; Tau ThT inhib: inactive[2.31 µM]; Sfp PPTase inh: 0.71µM; FBPA coupling cs: -59; Tau fluor counter: inactive[2.34 µM]

What do the screens show for `COc1ccc(CC2C(=O)N(c3ccccc3)C(=O)N(c3ccccc3)C2=O)c(OC)c1`?
Tau fibril FP: inactive; Tau ThT inhib: inactive; Sfp PPTase inh: inactive; FBPA coupling cs: inactive; Tau fluor counter: inactive

Results for NC(Cc1ccc(N(CCCl)CCCl)cc1)C(=O)O (stereo not given) ?
Tau fibril FP: inconclusive; Tau ThT inhib: 28µM; Sfp PPTase inh: inactive; FBPA coupling cs: inactive; Tau fluor counter: inconclusive

Results for Cc1cc(/C=C2\C(=O)NC(=O)N(c3ccc(F)cc3)C2=O)c(C)n1-c1ccc(C(=O)O)cc1 ?
Tau fibril FP: inactive; Tau ThT inhib: inconclusive; Sfp PPTase inh: inactive; FBPA coupling cs: inactive; Tau fluor counter: inactive

What do the screens show for `O=[N+]([O-])c1cccc(CN2CCN(Cc3ccc(Cl)cc3)CC2)c1`?
Tau fibril FP: inconclusive; Tau ThT inhib: inactive; Sfp PPTase inh: inconclusive; FBPA coupling cs: inactive; Tau fluor counter: inactive

How did CN1C(=O)C(Cc2ccsc2)C(=O)N(C)C1=O do in these assays?
Tau fibril FP: 32µM; Tau ThT inhib: 25µM; Sfp PPTase inh: 28µM; FBPA coupling cs: inactive; Tau fluor counter: inactive

Results for CCOP(=O)(C1=C(O)C(=O)C(C(C)(C)C)=CC1=O)c1ccccc1 (stereo not given) ?
Tau fibril FP: inconclusive; Tau ThT inhib: 22µM; Sfp PPTase inh: 40µM; FBPA coupling cs: inactive; Tau fluor counter: inactive

What do the screens show for `COc1cc(/C=C2\C(=O)NC(=O)N(c3ccccc3)C2=O)cc(OC)c1O`?
Tau fibril FP: inconclusive; Tau ThT inhib: inconclusive; Sfp PPTase inh: 22µM; FBPA coupling cs: -33; Tau fluor counter: inactive

How did CC(C)N1CCN(Cc2cccc([N+](=O)[O-])c2)CC1 do in these assays?
Tau fibril FP: inactive; Tau ThT inhib: inactive; Sfp PPTase inh: 79µM; FBPA coupling cs: inactive; Tau fluor counter: inactive

Results for COc1ccc(OC)c(N2C(=O)/C(=C/c3ccco3)C(=O)NC2=S)c1 ?
Sfp PPTase inh: 18µM; FBPA coupling cs: inactive

How did O=c1[nH]c(O)c(N=Nc2cc([N+](=O)[O-])ccc2O)c(=O)[nH]1 do in these assays?
Tau fibril FP: inactive; Tau ThT inhib: 14µM; Sfp PPTase inh: inactive; FBPA coupling cs: inactive; Tau fluor counter: inactive

Results for Cc1cc2oc(=O)cc(-c3ccccc3)c2c(C)c1-c1ccc(CO)cc1 ?
Tau fibril FP: inactive; Tau ThT inhib: inactive; Sfp PPTase inh: 126µM; FBPA coupling cs: inactive; Tau fluor counter: inactive

What do the screens show for `S=c1[nH]nc(-c2ccccc2)n1CC1CCCO1` (stereo not given)?
Tau fibril FP: inactive; Tau ThT inhib: inactive; Sfp PPTase inh: inconclusive; FBPA coupling cs: inactive; Tau fluor counter: inactive

How did CCn1c(O)c(C=NCc2ccccc2)c(=O)[nH]c1=S do in these assays?
Tau fibril FP: inactive; Tau ThT inhib: inactive; Sfp PPTase inh: inactive; FBPA coupling cs: inactive; Tau fluor counter: inactive

How did COc1cccc(C2(C#N)CCN(C)CC2)c1 do in these assays?
Tau fibril FP: inactive; Tau ThT inhib: inactive; Sfp PPTase inh: inactive; FBPA coupling cs: inactive; Tau fluor counter: inactive

How did CCc1cc(=O)oc2cc(C)cc(OCC(=O)N3CCC(C(=O)O)(c4ccccc4)CC3)c12 do in these assays?
Sfp PPTase inh: inactive; FBPA coupling cs: inactive

Results for C=C(C)[C@H]1O[C@H]2CC[C@@]3(C)[C@@](O)(CC[C@H]4[C@@H]5OC(C)(C)[C@H]6C[C@@H]7C(=C)Cc8c(Cl)cc9[nH]c(c5c9c8[C@@]76O)[C@@]43C)[C@]23O[C@@H]3[C@H]1O ?
Tau fibril FP: inactive; Tau ThT inhib: inactive; Sfp PPTase inh: inactive; Tau fluor counter: inconclusive

How did CCc1ccc(N2C(=O)NC(=O)/C(=C/c3ccsc3)C2=O)cc1 do in these assays?
Tau fibril FP: inactive; Tau ThT inhib: inconclusive; Sfp PPTase inh: 50µM; FBPA coupling cs: inactive; Tau fluor counter: inactive

What do the screens show for `CCCCCOc1c(OC)ccc2cc(C(=O)NCc3ccc4c(c3)OCO4)c(=O)[nH]c12`?
Tau fibril FP: inactive; Tau ThT inhib: inactive; Sfp PPTase inh: inactive; FBPA coupling cs: inactive; Tau fluor counter: inactive

What do the screens show for `CCOc1ccccc1-n1c(O)c(C=Nc2c(C)n(C)n(-c3ccccc3)c2=O)c(=O)[nH]c1=O`?
Tau fibril FP: inactive; Tau ThT inhib: inactive; Sfp PPTase inh: inactive; FBPA coupling cs: inactive; Tau fluor counter: inactive

What do the screens show for `COc1ccc2c(c[n+](C)c3c4cc5c(cc4ccc23)OCO5)c1OC`?
Tau fibril FP: inconclusive; Tau ThT inhib: 13µM; Sfp PPTase inh: 50µM; FBPA coupling cs: -39!; Tau fluor counter: 16µM[quencher]
